From PubChem BioAssay (NCATS)
Records with an inconclusive call do not appear. Active and inactive are the calls of the source. Unless noted, calls follow the shape of the full dose curve.

How the values were obtained:
[1] = target: Bile acid receptor (Homo sapiens) (UniProt Q96RI1); assay: qHTS assay for small molecule agonists of farnesoid X receptor signaling (AID 588527); conditions: HEK293T FXR-UAS-bla, beta-lactamase ratio, 16 h; activation: stronger effect = higher value;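 also: series mostly up to about 77 µM; 0% = vehicle basal and 100% = reference agonist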
Method in brief: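 Agonist-mode beta-lactamase reporter in GeneBLAzer FXR-UAS-bla HEK293T cells, titration up to 92 uM, 16 h exposure at 37 C, CCF4 fluorescence. Response scaled to DMSO (0%) and 100 uM chenodeoxycholic acid (100%), then Hill-fitted for EC50 and efficacy.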

[2] = target: Vitamin D3 receptor (Homo sapiens) (UniProt P11473); assay: qHTS assay for small molecule agonists of vitamin D receptor signaling (AID 588543);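 also: 0% = DMSO basal and 100% = reference agonist control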
Method in brief: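 VDR-UAS-bla HEK293T cells, 2000/well, 2% charcoal-stripped FBS; compound titration 16 h at 37 C; CCF4 beta-lactamase ratio read. Normalized to 50 nM 1-alpha,25-dihydroxyvitamin D3 (100%) and DMSO; Hill fit gives EC50, efficacy.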

[3] = qHTS assay for small molecule antagonists of retinoid X receptor alpha signaling (AID 588546; active = well fitted inhibition curve with a large enough effect in the signal ratio, with a control signal flat, not every such curve was filed as active; the % refers to the signal ratio; also: potency is read from the fitted curve at half-maximal effect); conditions: HEK293T RXRa-UAS-bla, beta-lactamase ratio, antagonist mode; measured here: W530 green channel, cytotoxicity proxy
Method in brief: (§1)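 Beta-lactamase reporter inhibition, read as CCF4 fluorescence ratio (ex 405, em 460/530 nm) after 2 h at RT. HEK293T UAS-bla cells, 2500/well, were stimulated with 9-cis-RA at 500 or 100 nM final alongside test compound for 18 h at 37 C.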

[4] = target: Retinoic acid receptor RXR-alpha (Homo sapiens) (UniProt P19793); assay: as above; conditions: HEK293T RXRa-UAS-bla, beta-lactamase ratio, antagonist mode
Method in brief: as §1

[5] = qHTS assay for environmental chemicals that activate the Aryl hydrocarbon Receptor (AhR) signaling pathway (AID 651777; active = well fitted curve in the direction sought with a large enough effect; an effect the other way counts as inactive or inconclusive; also: % of control where 0% means no effect; nearly all actives have a fitted effect of over 15% in size); conditions: 1A2-DRE human hepatoma cells, luciferase, 24 h; activation: stronger effect = higher value
Method in brief: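 Human hepatoma 1A2-DRE cells, stably carrying a dioxin response element and CYP1A2 promoter driving luciferase, were exposed to compounds for 24 hr at 37 C and 5% CO2. Luciferase signal was then read after 30 min One-Glo at room temperature.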

[6] = target: Peroxisome proliferator-activated receptor alpha (Homo sapiens) (UniProt Q07869); assay: qHTS assay for small molecule agonists of the peroxisome proliferator-activated receptor alpha (PPARalpha) signaling pathway (AID 651778; active = well fitted curve in the direction sought with a large enough effect; an effect the other way counts as inactive or inconclusive; also: % of control where 0% means no effect); conditions: PathHunter PPARalpha complementation, chemiluminescence, 6 h; max response: stronger effect = higher value
Method in brief: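 Cells plated at 2,000/well and held overnight at 37 C, 5% CO2, then compound added by pin tool for 6 hr; after PathHunter detection reagent and 60 min at room temperature, chemiluminescence from enzyme complementation was read.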

[7] = qHTS assay for small molecule agonists of the antioxidant response element (ARE) signaling pathway measured by Nrf2-dependant transcriptional activity (AID 720636; active = well fitted curve in the direction sought with a large enough effect in the repeat runs; an effect the other way counts as inactive or inconclusive; also: % of control where 0% means no effect)
Method in brief: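 ARE-luc HepG2 cells carrying an Nrf2-responsive luciferase reporter were plated in medium with 1% dialyzed FBS, left 6 hr at 37 C to attach, then exposed to compound for 16 hr. Luciferase luminescence was read after ONE-Glo addition.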

[8] = qHTS assay for cell viability of HEK293 cells (AID 743288; active = well fitted curve in the direction sought with a large enough effect; an effect the other way counts as inactive or inconclusive; also: nearly all actives have a fitted effect of over 50% in size; also: potency is read from the fitted curve at half-maximal effect); conditions: ATP luminescence (CellTiter-Glo), 18 h; max response: stronger effect = lower value
Method in brief: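 Parental HEK293 cells, 2,000 per well, preincubated at least 5 h at 37 C, then exposed to compounds in DMSO for 18 h at 37 C. Viability by CellTiter-Glo ATP luminescence after 30 min at room temperature.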

[9] = qHTS assay for cell viability of the p53RE-bla HCT-116 cell line (AID 743292; active = well fitted curve in the direction sought with a large enough effect; an effect the other way counts as inactive or inconclusive; also: nearly all actives have a fitted effect of over 55% in size; also: potency is read from the fitted curve at half-maximal effect)
Method in brief: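 CellSensor p53RE-bla HCT-116 cells, 4,000/well, preincubated 5 h at 37 C, then exposed to compounds in DMSO for 16 h at 37 C. Viability read as CellTiter-Glo luminescence (intracellular ATP) after 30 min at room temperature.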

[10] = target: Nuclear receptor subfamily 1 group I member 2 (Rattus norvegicus) (UniProt Q9R1A7); assay: qHTS assay for small molecule activators of the rat pregnane X receptor (rPXR) signaling pathway (AID 651751; call rule not given here; also: 0% is about no effect); conditions: rPXR reporter cells, luciferase (One-Glo), 24 h
[11] = target: Cytochrome P450 3A4 (Homo sapiens) (UniProt P08684); assay: qHTS Assay for Activators of Cytochrome P450 3A4 (AID 885; active = well fitted curve in the direction sought with a large enough effect; an effect the other way counts as inactive or inconclusive; also: nearly all actives have a fitted effect of over 65% in size)
Method in brief: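 Signal was normalized against complete inhibition by 57 uM ketoconazole. The reaction used 20nM CYP3A4 with 25uM Luciferin-PPXE, 10-min compound preincubation and a 60-min NADPH-supported step at RT.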

[12] = target: Peroxisome proliferator-activated receptor delta (Homo sapiens) (UniProt Q03181); assay: qHTS assay for small molecule agonists of peroxisome proliferator-activated receptor delta signaling (AID 588534);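 also: 0% = DMSO basal wells and 100% = positive control agonist at 10 µM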
Method in brief: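 Reporter cells were plated and held 5 hrs at 37 C before compounds were added. After 18 hrs at 37 C, CCF4 dye was loaded for 2 hrs at RT and fluorescence measured.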

[13] = target: Glucocorticoid receptor (Homo sapiens) (UniProt P04150); assay: qHTS assay for small molecule agonists of glucocorticoid receptor signaling (AID 588532; active = well fitted curve in the direction sought with a large enough effect in the signal ratio, with a control signal flat; the % refers to the signal ratio;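 also: 100% = dexamethasone at 0.1 µM and 0% = DMSO only wells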); conditions: HeLa MMTV-bla, beta-lactamase ratio, agonist, 18 h; activation: stronger effect = higher value, percent of dexamethasone control, DMSO zero
Method in brief: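 Titration series, up to 92 uM, applied to GRE-bla HeLa cells for 18 h at 37 C. Detection by CCF4 FRET substrate after 2 h at RT.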

[14] = target: Glucocorticoid receptor (Homo sapiens) (UniProt P04150); assay: qHTS assay for small molecule antagonists of glucocorticoid receptor signaling (AID 588533; active = well fitted inhibition curve with a large enough effect in the signal ratio, with a control signal flat, not every such curve was filed as active; the % refers to the signal ratio;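 also: cells stimulated with 2 nM dexamethasone as agonist; % is scaled to controls: 0 for no effect and ±100 for the full control effect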)
Method in brief: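 Antagonist-mode qHTS: compound titrations added to GRE-bla HeLa cells, then dexamethasone 2 nM final; 18 h, 37 C. CCF4 FRET fluorescence normalized to dexamethasone and DMSO; IC50 from Hill fit.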

[15] = qHTS assay for small molecule antagonists of peroxisome proliferator-activated receptor delta signaling (AID 588535; active = well fitted inhibition curve with a large enough effect in the signal ratio, with a control signal flat, not every such curve was filed as active; the % refers to the signal ratio;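 as to max response: cells co-treated with a PPAR-delta agonist as stimulator during compound exposure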); conditions: HEK293T PPARd-UAS-bla, beta-lactamase FRET ratio, 18 h; 460 nm channel
Method in brief: (§2)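 GeneBLAzer PPAR-delta-UAS-bla HEK293T cells in medium with 2% charcoal/dextran FBS were preincubated 5 hrs at 37 C, then given compounds, incubated 18 hrs at 37 C, and read by CCF4 beta-lactamase fluorescence; IC50 from Hill fits.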

[16] = target: Peroxisome proliferator-activated receptor delta (Homo sapiens) (UniProt Q03181); assay: as above
Method in brief: as §2

[17] = target: Peroxisome proliferator-activated receptor gamma (Homo sapiens) (UniProt P37231); assay: qHTS assay for small molecule agonists of peroxisome proliferator-activated receptor gamma signaling (AID 588536; active = well fitted curve in the direction sought with a large enough effect in the signal ratio, with a control signal flat, not every such curve was filed as active; the % refers to the signal ratio;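 also: 0% = DMSO basal wells and 100% = rosiglitazone at 2 µM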)
Method in brief: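 Ratiometric blue/green fluorescence (405 nm excitation; 460 and 530 nm emission) from CCF4-loaded HEK293 reporter cells serves as signal. Exposure to test compounds lasts 16 h at 37 C in medium containing 1% charcoal/dextran-treated serum.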

[18] = target: Peroxisome proliferator-activated receptor gamma (Homo sapiens) (UniProt P37231); assay: qHTS assay for small molecule antagonists of peroxisome proliferator-activated receptor gamma signaling (AID 588537; active = well fitted inhibition curve with a large enough effect in the signal ratio, with a control signal flat, not every such curve was filed as active; the % refers to the signal ratio;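 also: reporter cells co-stimulated with 50 nM rosiglitazone agonist during compound treatment; % of control where 0% means no effect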)
Method in brief: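 PPAR-gamma-UAS-bla HEK293 cells (3000/well, 1% charcoal/dextran-stripped FBS) were preincubated 6-6.5 h at 37 C, given titrated compounds, then stimulated with 50 nM rosiglitazone for 16 h. Beta-lactamase activity was read with CCF4 dye; IC50 came from Hill fits.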

[19] = target: Vitamin D3 receptor (Homo sapiens) (UniProt P11473); assay: qHTS assay for small molecule antagonists of vitamin D receptor signaling (AID 588541);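 also: receptor activated by calcitriol during compound treatment; series mostly up to about 77 µM; % is scaled to controls: 0 for no effect and ±100 for the full control effect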
Method in brief: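 VDR-UAS-bla HEK293T cells (2000/well, 2% charcoal-stripped FBS) were treated with titrated compounds plus 1-alpha,25-dihydroxyvitamin D3 (50 nM or 3 nM final) for 16 h at 37 C. CCF4 beta-lactamase fluorescence was read; Hill fits gave IC50.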

[20] = target: Thyroid hormone receptor beta (Homo sapiens) (UniProt P10828); assay: qHTS assay for small molecule agonists of thyroid hormone receptor beta signaling (AID 588545);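 also: 0% = DMSO only and 100% = 10 nM T3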
Method in brief: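 Efficacy and EC50 values derive from Hill fits of qHTS titration data, normalized to 10 nM T3 and DMSO-only wells. HEK 293 reporter cells were stimulated for 18 hrs at 37 C, with beta-lactamase activity measured by CCF4 fluorescence.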

[21] = target: Thyroid hormone receptor beta (Homo sapiens) (UniProt P10828); assay: qHTS assay for small molecule antagonists of thyroid hormone receptor beta signaling (AID 588547; active = well fitted inhibition curve with a large enough effect in the signal ratio, with a control signal flat, not every such curve was filed as active; the % refers to the signal ratio;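 also: cells stimulated with 0.4 nM T3 agonist during compound exposure; series mostly up to about 77 µM; % is scaled to controls: 0 for no effect and ±100 for the full control effect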); conditions: TR-UAS-bla HEK293, beta-lactamase ratio, antagonist mode, 18 h
Method in brief: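 TR-UAS-bla GripTite HEK293 cells in 2% charcoal/dextran FBS medium were preincubated 4 h at 37 C, given compound (0.59 nM to 92 uM) plus 0.4 nM T3 (final) for 18 h, then CCF4 for 2 h at RT; Hill fit gave IC50.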

[22] = qHTS assay for small molecule agonists of the antioxidant response element (ARE) signaling pathway (AID 651741; active = well fitted activation curve with a large enough effect in the signal ratio; the % refers to the signal ratio; also: potency is read from the fitted curve at half-maximal effect)
Method in brief: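 ARE-bla HepG2 cells (beta-lactamase reporter under ARE control) were plated at 2,000 cells/well, preincubated 5 h at 37 C/5% CO2, then treated with DMSO-dissolved compounds for 16 h at 37 C; LiveBLAzer B/G FRET substrate added, fluorescence read after 2 h at room temperature.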

[23] = qHTS assay for small molecule activators of the p53 signaling pathway (AID 651743; active = well fitted activation curve with a large enough effect in the signal ratio, not every such curve was filed as active; the % refers to the signal ratio; also: series mostly up to about 92 µM; % of control where 0% means no effect); conditions: HCT-116 p53RE-bla, beta-lactamase FRET ratio, 16 h; activation: stronger effect = higher value
Method in brief: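 p53RE-bla HCT-116 cells with a stably integrated beta-lactamase reporter under p53 response elements were plated, rested 5 hours at 37 C/5% CO2, then exposed to compounds in DMSO for 16 hours at 37 C. LiveBLAzer B/G FRET substrate was read after 2 hours at room temperature.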

[24] = qHTS assay for small molecule activators of the nuclear factor-kappa B (NF-kB) signaling pathway (AID 651749; active = well fitted activation curve with a large enough effect in the signal ratio; the % refers to the signal ratio; also: series mostly up to about 77 µM; % of control where 0% means no effect); conditions: NF-kB-bla ME-180 cells, beta-lactamase FRET ratio, 16 h; activation: stronger effect = higher value
Method in brief: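 ME-180 cells stably carrying a beta-lactamase reporter under an NF-kB response element were exposed to compound or DMSO vehicle for 16 hr at 37C, 5% CO2. Pathway activation was read by FRET, since reporter expression disrupts FRET.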

[25] = qHTS assay for small molecule agonists of the antioxidant response element (ARE) signaling pathway measured by Nrf2-dependant transcriptional activity - cell viability counter screen (AID 720653; active = well fitted curve in the direction sought with a large enough effect in the repeat runs; an effect the other way counts as inactive or inconclusive; also: % is scaled to controls: 0 for no effect and ±100 for the full control effect); conditions: ARE-bla HepG2 viability, CellTiter-Glo ATP luminescence, 16 h; max response: stronger effect = lower value
Method in brief: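 ARE-bla HepG2 cells (2,000/well) rested 5 hrs at 37C/5% CO2, then exposed to compounds in DMSO for 16 hrs. Viability was read in the same wells as intracellular ATP by luminescence, 30 min at room temperature after reagent addition.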

[26] = qHTS assay for small molecule activators of the human pregnane X receptor (PXR) signaling pathway (AID 720659; call rule not given here; also: 0% is about no effect)
[27] = qHTS assay for small molecule agonists of retinoid X receptor alpha signaling (AID 588544); conditions: HEK293T RXRa-UAS-bla, beta-lactamase reporter, 18 h; 530 nm emission;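 as to activation: 0% = DMSO basal wells and 100% = reference agonist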
[28] = target: Retinoic acid receptor RXR-alpha (Homo sapiens) (UniProt P19793); assay: as above

Chain of Glucocorticoid receptor (Homo sapiens) (P04150 whole entry, looked up): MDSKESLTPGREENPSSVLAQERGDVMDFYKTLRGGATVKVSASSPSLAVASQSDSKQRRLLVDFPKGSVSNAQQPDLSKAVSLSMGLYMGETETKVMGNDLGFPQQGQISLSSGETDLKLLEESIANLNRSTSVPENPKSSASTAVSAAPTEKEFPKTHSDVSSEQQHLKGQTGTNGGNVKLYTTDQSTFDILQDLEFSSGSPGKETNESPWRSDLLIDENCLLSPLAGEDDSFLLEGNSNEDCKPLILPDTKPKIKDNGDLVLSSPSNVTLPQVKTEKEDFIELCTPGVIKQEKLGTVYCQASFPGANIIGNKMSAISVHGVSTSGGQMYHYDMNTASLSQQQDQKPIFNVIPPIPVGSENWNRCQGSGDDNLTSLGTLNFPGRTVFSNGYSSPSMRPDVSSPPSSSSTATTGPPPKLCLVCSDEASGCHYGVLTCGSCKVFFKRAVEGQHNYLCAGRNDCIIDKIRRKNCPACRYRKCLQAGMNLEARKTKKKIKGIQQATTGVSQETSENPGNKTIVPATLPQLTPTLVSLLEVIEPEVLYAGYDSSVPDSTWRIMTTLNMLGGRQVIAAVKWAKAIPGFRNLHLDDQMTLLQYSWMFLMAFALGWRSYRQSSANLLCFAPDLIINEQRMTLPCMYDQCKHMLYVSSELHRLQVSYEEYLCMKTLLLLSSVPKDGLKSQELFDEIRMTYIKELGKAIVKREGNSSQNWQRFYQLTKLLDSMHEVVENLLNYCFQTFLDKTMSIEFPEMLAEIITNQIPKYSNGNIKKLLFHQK
Chain of Nuclear receptor subfamily 1 group I member 2 (Rattus norvegicus) (Q9R1A7 whole entry, looked up): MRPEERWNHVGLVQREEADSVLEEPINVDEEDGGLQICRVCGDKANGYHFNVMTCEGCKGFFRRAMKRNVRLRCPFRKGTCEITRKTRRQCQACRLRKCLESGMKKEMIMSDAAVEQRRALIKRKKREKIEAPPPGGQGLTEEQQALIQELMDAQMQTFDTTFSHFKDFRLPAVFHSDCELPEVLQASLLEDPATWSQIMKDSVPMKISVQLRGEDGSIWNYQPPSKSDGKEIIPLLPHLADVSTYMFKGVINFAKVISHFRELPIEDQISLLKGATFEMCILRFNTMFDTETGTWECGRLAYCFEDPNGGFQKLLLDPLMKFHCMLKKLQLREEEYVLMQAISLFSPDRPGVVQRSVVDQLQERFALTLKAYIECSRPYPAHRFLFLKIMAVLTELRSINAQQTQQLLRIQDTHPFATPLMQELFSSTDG
Chain of Thyroid hormone receptor beta (Homo sapiens) (P10828 whole entry, looked up): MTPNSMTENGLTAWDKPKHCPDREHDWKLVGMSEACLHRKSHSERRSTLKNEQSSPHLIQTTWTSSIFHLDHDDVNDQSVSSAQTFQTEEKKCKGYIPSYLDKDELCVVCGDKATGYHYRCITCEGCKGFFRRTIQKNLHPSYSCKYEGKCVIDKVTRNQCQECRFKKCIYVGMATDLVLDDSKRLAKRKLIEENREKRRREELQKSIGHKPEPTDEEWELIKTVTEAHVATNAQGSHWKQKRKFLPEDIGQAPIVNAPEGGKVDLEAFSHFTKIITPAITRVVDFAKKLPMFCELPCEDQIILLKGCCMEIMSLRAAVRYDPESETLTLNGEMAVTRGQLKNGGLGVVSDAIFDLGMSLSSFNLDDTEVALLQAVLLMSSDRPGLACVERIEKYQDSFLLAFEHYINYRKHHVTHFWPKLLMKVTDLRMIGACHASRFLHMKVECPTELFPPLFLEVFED
Chain of Retinoic acid receptor RXR-alpha (Homo sapiens) (P19793 whole entry, looked up): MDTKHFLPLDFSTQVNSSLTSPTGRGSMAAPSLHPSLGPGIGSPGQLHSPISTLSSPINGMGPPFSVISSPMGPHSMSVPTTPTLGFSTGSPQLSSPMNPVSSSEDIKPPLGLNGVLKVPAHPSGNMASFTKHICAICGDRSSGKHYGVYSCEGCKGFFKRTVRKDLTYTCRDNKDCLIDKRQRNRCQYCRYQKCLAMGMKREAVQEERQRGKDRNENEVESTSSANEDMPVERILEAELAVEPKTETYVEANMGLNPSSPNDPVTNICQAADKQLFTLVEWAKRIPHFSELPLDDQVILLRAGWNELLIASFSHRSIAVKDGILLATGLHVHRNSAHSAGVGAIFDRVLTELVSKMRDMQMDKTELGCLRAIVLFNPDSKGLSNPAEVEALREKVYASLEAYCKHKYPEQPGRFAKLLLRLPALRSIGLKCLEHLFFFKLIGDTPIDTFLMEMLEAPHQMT
Chain of Peroxisome proliferator-activated receptor alpha (Homo sapiens) (Q07869 whole entry, looked up): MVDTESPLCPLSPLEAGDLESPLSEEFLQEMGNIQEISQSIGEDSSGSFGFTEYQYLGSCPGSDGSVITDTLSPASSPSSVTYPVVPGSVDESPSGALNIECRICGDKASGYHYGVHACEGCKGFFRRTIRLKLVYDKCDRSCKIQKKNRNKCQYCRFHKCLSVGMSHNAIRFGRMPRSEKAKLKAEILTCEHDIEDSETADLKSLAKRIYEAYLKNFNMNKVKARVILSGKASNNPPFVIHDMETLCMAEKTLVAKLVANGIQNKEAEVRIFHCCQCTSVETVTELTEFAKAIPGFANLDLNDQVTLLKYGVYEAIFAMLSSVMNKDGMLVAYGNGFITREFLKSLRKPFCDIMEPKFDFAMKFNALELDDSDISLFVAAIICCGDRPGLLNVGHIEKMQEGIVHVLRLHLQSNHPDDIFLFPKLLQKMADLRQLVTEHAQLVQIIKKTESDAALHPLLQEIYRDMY
Chain of Vitamin D3 receptor (Homo sapiens) (P11473 whole entry, looked up): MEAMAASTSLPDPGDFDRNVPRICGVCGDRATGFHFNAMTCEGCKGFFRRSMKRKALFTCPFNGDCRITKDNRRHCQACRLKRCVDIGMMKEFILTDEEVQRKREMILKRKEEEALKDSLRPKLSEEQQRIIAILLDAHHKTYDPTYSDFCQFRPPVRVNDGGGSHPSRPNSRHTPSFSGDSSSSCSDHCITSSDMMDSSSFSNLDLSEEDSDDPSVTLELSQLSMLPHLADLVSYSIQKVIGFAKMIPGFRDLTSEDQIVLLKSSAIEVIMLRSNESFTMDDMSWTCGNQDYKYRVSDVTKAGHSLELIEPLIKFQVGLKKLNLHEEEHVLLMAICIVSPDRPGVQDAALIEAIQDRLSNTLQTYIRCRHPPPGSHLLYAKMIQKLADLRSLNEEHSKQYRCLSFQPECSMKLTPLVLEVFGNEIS
Chain of Peroxisome proliferator-activated receptor delta (Homo sapiens) (Q03181 whole entry, looked up): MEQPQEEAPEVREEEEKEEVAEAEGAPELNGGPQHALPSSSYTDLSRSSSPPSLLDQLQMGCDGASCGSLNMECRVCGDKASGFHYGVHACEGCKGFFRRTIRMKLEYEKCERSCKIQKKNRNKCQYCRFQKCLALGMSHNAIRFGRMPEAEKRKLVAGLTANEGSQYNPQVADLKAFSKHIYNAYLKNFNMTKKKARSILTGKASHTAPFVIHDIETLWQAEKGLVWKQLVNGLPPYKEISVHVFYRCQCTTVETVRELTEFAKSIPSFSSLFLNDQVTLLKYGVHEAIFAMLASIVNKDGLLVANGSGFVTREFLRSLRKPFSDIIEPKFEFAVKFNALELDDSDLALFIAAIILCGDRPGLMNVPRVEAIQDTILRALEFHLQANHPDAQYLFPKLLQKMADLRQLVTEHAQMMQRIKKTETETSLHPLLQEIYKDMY
Chain of Bile acid receptor (Homo sapiens) (Q96RI1 whole entry, looked up): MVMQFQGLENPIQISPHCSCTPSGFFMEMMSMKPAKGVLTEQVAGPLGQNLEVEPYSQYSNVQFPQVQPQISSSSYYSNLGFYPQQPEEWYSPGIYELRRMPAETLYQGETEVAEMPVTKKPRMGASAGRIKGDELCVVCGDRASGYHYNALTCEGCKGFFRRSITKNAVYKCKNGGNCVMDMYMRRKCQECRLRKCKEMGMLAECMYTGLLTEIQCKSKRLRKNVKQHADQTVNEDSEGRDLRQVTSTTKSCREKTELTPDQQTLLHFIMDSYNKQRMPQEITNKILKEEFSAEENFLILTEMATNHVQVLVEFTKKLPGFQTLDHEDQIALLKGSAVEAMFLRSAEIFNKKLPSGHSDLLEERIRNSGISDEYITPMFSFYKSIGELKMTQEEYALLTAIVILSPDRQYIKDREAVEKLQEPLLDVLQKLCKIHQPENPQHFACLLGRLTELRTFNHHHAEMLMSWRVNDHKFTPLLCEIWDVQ
Chain of Peroxisome proliferator-activated receptor gamma (Homo sapiens) (P37231 whole entry, looked up): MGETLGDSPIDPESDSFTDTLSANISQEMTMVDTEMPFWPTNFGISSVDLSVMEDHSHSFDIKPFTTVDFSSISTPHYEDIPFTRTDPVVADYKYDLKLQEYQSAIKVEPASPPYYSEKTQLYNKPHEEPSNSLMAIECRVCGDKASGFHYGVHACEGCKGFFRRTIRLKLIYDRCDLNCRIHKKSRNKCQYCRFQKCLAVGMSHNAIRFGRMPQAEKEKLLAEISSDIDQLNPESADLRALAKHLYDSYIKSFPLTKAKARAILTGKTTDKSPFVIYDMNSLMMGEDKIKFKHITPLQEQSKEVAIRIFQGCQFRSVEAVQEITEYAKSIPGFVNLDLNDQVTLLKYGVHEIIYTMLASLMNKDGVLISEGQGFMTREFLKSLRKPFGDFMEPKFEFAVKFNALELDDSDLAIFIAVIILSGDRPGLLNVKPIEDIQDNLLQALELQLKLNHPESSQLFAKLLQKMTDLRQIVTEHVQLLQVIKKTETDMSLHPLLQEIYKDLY
Chain of Cytochrome P450 3A4 (Homo sapiens) (P08684 whole entry, looked up): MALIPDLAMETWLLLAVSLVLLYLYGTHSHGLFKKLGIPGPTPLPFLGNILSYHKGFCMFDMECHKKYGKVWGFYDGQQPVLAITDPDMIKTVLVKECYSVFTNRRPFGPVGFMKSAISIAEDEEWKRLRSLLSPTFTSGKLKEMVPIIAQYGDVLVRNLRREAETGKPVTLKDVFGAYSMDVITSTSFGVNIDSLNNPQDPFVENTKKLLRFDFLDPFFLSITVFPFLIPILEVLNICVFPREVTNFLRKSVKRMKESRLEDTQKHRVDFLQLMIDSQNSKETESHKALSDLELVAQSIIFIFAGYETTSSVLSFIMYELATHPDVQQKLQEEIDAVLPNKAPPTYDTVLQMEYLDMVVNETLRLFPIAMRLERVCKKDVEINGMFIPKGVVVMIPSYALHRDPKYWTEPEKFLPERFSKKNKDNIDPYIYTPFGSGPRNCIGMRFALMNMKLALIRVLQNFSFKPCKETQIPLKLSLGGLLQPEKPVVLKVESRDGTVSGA

CN(c1c(Br)cc(Br)cc1Br)c1c([N+](=O)[O-])cc([N+](=O)[O-])cc1C(F)(F)F
active: Potency [4] 8.91 µM | Potency [8] 39.8 µM | Potency [9] 7.08 µM
-24%: max response [3]
inactive: activation [1] 1.9% | outcome [2] | activation [5] -7.94% | max response [6] -2.57% | Potency [7] | max response [10] -14.1%

Cc1cc([N+](=O)[O-])ccc1N
inactive: Potency [11] | activation [1] -0.935% | outcome [12]

O=[N+]([O-])c1ccc(Oc2ccc(Cl)cc2Cl)cc1
inactive: activation [13] -3.5% | Potency [14] | outcome [12] | Potency [16] | Potency [17] | Potency [18] | Potency [19] | outcome [2] | Potency [20] | max response [4] 5.62% | activity change % (negative = inhibition) [21] -8.47% | activation [23] -0.909% | activation [24] -1.65% | activation [5] 0.167% | max response [6] 5% | max response [25] -3.33% | max response [8] -5.28% | Potency [9] | max response [10] 6.97%
-7.09%: max response [3]
-2.51%: max response [15]
active: Potency [22] 48.6 µM

CC1COC(Cn2cncn2)(c2ccc(Oc3ccc(Cl)cc3)cc2Cl)O1 (centres undefined)
9.03%: max response [3]
active: Potency [4] 39.8 µM | Potency [22] 15.4 µM
inactive: activation [1] 3.21% | Potency [20] | activation [23] 12.1% | activation [5] 14.3% | max response [6] 6.01% | Potency [7] | max response [8] -29.8% | Potency [9] | max response [10] -12.8% | outcome [26]

[CH3][Sn]([Cl])([Cl])[Cl]
-11.9%: max response [27]
-4.62%: max response [15]
-11%: max response [3]
inactive: activation [13] -3.55% | Potency [14] | outcome [12] | Potency [16] | Potency [17] | Potency [18] | Potency [19] | outcome [2] | Potency [28] | max response [4] -14.8% | activation [23] -2.75% | max response [6] 0.635% | Potency [7] | max response [25] -16% | max response [8] -18.6% | Potency [9] | max response [10] -7.26% | outcome [26]

O=C(O)c1ccc(Cl)cc1Cl
inactive: activation [1] -2.47% | outcome [12]

S=C([S-])NCCNC(=S)[S-].S=C([S-])NCCNC(=S)[S-].[Mn+2].[Zn+2]
inactive: activation [13] 13.6% | Potency [19]

Oc1cc2c(cc1O)[C@H]1c3ccc(O)c(O)c3OC[C@@]1(O)C2
inactive: outcome [12]
